L3MBTL1 inh: blocks human L3MBTL1; AID 485360; 0.66% of 230,000 active; Potency, µM (series often up to 57.1 µM), actives largely listed as inhibitors; AlphaScreen L3MBTL1–H3K9me1 peptide binding; also: nearly all actives have a fitted effect of over 60% in size
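Displacement of a biotinylated histone H3(1-15) peptide monomethylated at Lys9 (75 nM) from L3MBTL1 (50 nM) was measured by AlphaScreen after a 30 min room-temperature compound incubation; cefsulodin titration served as intraplate control.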
Sfp inh: blocks B. subtilis Sfp PPTase activity. AID 1490. 3.5% of 310,000 active. Biochemical Sfp PPTase activity, qHTS. Potency, µM, actives largely listed as inhibitors;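 also: the enzyme is Sfp with the accession as filed and its product quenches rhodamine fluorescence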
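Fluorescence-quenching assay: 15 nM Sfp-PPTase preincubated 15 min at room temperature with compound, then 5 uM rhodamine-CoA and 12.5 uM BHQ-2-labelled YbbR peptide added. Fluorescence (ex 525/em 598 nm) read at start and after 30 min; difference gives rate.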
BAZ2B inh: inhibitors of human BAZ2B bromodomain; AlphaScreen BAZ2B-H3K14Ac peptide displacement; 4.4% of 360,000 active; Potency, µM (titrated, usually from 114 µM), most hits filed as inhibitors; also: nearly all actives have a fitted effect of over 60% in size
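AlphaScreen displacement of biotin-H3(5-23)K14Ac peptide (50 nM final) from BAZ2B (50 nM final) in PBS pH 7.4, 0.01% Tween-20; complex preformed 30 min RT, then compounds (top 110 uM) 30 min RT, beads 20 min dark.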
HP1b chromo inh: blocks HP1-beta chromodomain binding to methylated histone tails; 0.56% of 390,000 active; Potency, µM (top dose mostly 114 µM), most hits filed as inhibitors; P83916; AlphaScreen HP1-beta / biotin-H3K9me3 peptide binding; also: nearly all actives have a fitted effect of over 70% in size
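Compound inhibition of the preformed complex between 50 nM HP1-beta and 50 nM biotinylated H3K9me3 peptide was read by AlphaScreen. Buffer was PBS pH 7.4 with 0.01% Tween-20. Incubations ran 30 min at room temperature, with 10 ug/mL donor/acceptor beads.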
JMJD2A Tudor inh: JMJD2A Tudor domain (human) inhibition | 4.4% of 390,000 active | Potency, µM (doses to about 114 µM), actives largely listed as inhibitors | O75164 | AlphaScreen JMJD2A-Tudor / H3K4me3 peptide binding | AID 504339; also: nearly all actives have a fitted effect of over 50% in size
Target sequence (O75164 whole entry, looked up, the tested form may be a part): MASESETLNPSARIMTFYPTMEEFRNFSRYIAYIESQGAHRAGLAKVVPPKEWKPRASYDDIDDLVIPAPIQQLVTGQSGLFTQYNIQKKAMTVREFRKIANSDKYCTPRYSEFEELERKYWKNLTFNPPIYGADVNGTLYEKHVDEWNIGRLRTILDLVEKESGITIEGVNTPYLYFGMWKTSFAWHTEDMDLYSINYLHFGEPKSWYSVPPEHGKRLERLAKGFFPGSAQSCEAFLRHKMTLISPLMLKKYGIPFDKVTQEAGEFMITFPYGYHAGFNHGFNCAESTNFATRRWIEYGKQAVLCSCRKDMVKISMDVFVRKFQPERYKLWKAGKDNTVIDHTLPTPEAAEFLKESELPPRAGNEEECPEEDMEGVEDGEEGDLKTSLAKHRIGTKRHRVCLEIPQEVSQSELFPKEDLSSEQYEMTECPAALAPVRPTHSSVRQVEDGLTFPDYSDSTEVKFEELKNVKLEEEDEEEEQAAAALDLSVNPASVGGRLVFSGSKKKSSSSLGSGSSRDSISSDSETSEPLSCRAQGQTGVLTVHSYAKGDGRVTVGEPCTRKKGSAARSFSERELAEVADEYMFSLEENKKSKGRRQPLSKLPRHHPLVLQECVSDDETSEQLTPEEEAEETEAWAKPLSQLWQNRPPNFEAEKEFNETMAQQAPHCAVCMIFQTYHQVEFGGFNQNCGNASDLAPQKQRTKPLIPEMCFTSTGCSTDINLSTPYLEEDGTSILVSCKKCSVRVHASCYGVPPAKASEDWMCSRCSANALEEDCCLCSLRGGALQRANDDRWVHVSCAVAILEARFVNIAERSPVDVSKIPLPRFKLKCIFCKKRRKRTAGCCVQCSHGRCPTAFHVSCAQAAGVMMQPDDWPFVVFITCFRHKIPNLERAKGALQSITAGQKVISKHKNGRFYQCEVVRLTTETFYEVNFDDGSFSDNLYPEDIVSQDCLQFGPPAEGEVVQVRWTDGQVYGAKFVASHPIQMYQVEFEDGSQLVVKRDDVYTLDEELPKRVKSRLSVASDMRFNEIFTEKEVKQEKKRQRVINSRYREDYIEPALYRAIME
G9a block: blocks human histone lysine methyltransferase G9a; Potency, µM (top dose mostly 102 µM), hits mostly inhibitors; AID 504332; G9a H3K9 monomethylation, AlphaScreen, 2 h; 8.8% of 350,000 active; also: nearly all actives have a fitted effect of over 75% in size
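Enzyme 20 nM + cpd, 15 min RT; add b-H3K9 pep 500 nM / SAM 20 uM; 2 h RT; anti-H3K9me1 Ab 0.5 ug/mL + SA donor / anti-rabbit acceptor beads 20 ug/mL each, 10 min; AlphaScreen read.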
A number is an active result; – = inactive; ? = inconclusive; · = not tested or not shown; ! = not active in a repeat; [ ] = remark or other dose. Compounds with a hit are over-represented: about 12% of the library has one in this group of screens. Calls follow the shape of the dose curve; as a rule, active = well fitted curve in the direction sought with a large enough effect; inconclusive = small, poorly fitted or top-dose-only effect, or another doubt; inactive = no such curve, though single readings can be large; an effect the other way counts as inactive or inconclusive.

SMILES	L3MBTL1 inh	Sfp inh	BAZ2B inh	HP1b chromo inh	JMJD2A Tudor inh	G9a block
Cc1ccc(C)c(N2CCN(C(=S)Nc3ccc4nc(N5CCN(C)CC5)cc(C)c4c3)CC2)c1	·	–	–	–	–	39.8µM
COc1cc(/C=N/NC(=O)c2ccc(CSc3nncn3C)cc2)cc(OC)c1O	–	–	–	–	–	13µM
O=C1NC(=O)/C(=C/c2ccccc2OCc2ccccc2)S1	–	–	–	–	–	40µM
Cc1ccc(N/N=C/c2c(O)cc(C)oc2=O)cc1	–	56µM	?	–	–	?
CN(C)CCCn1c2c(c(SCC(=O)Nc3ccc4c(c3)OCCO4)nc1=O)CCC2	–	·	–	–	–	?
CCN(CC)c1ccc(CNc2ccc(Br)cn2)cc1	–	–	22.4µM	–	?	?
CC(C)Cn1c(N)c(C(=O)COC(=O)c2ccc(O)cc2O)c(=O)n(C)c1=O	–	·	–	–	–	–
Cc1ccc(CNC(=O)Cn2c(=O)n(-c3ccc(C)c(F)c3)c(=O)c3sc4ccccc4c32)cc1	·	·	?	–	–	–
CCCCNc1c([N+](=O)[O-])cc(C)cc1[N+](=O)[O-]	?	–	32µM	16µM	18µM	40µM
Cc1ccc(NC(=O)c2oc3ccccc3c2NC(=O)C2CCCCC2)cc1	·	·	–	–	79.4µM	–
COCc1ccc(C(=O)N2CCCC(Nc3ccc(F)c(F)c3)C2)s1 (stereo not drawn)	·	–	–	–	–	·
O=C1C(Cl)=C(Nc2ccccc2)C(=O)c2ccccc21	–	–	?	–	–	?
Cc1ccc(S(=O)(=O)N2CCN(C(=O)CN3C(=O)c4ccc([N+](=O)[O-])cc4C3=O)CC2)cc1C	–	·	–	–	–	?
O=C(NCCCn1ccnc1)C(=O)NCC1OCCCN1S(=O)(=O)c1ccc(F)cc1 (stereo not drawn)	?	–	50µM	–	–	–
COC(=O)Cc1csc(NCc2ccccc2)n1	·	–	–	–	–	–
COC(=O)N1CCC2(CC1)CCN(c1ccccc1)CC2	·	–	·	·	·	–[12.7 µM]
COc1ccc(NC(=O)CCl)cn1	·	?	79.4µM	·	·	28.2µM
CCOC(=O)C1CCN(C(c2ccccn2)c2c(C)[nH]c3ccccc23)CC1 (stereo not drawn)	·	?	–	?	?	1.4µM
CCOc1cccc(Nc2nn(-c3ccc(OC(F)(F)F)cc3)nc2C(C)=O)c1	·	·	–	–	–	–
O=C(O)c1ccc(COc2ccccc2/C=C2\NC(=O)N(Cc3ccccc3F)C2=O)cc1	–	?	–	?	40µM	?
O=C(C[n+]1ccccc1)Nc1c(Cl)cc(Cl)cc1Cl	11µM	20µM	35µM	–	–	·
O=C(NC1CCCCC1)C(c1cccs1)N(CCCN1CCOCC1)C(=O)c1ccc(-c2ccccc2)[nH]1 (stereo not drawn)	–	?	50.1µM	?	?	·
O=C(CNC(=O)c1nc[nH]c1C(=O)NCc1ccccc1)OCc1ccccc1	–	–	–	–	–	–
CCCOc1cc(CC(=O)NCc2ccco2)ccc1OC	–	–	–	–	–	–[12.7 µM]
COc1ccc(C2c3[nH]c4ccccc4c3CCN2Cc2ccoc2)c(F)c1 (stereo not drawn)	–	–	?	–	?	44.7µM
SMILES	L3MBTL1 inh	Sfp inh	BAZ2B inh	HP1b chromo inh	JMJD2A Tudor inh	G9a block
Cc1cc2cc(CNC(=O)c3ccco3)ccc2n1C	·	79µM	?	–	–	?
COc1ccc(NC(=O)CSc2nnc(Cc3cccn3C)n2-c2ccc(F)cc2)cc1	–	–	?	–	–	71µM
COc1cc(NC(=O)c2ccc(C(=O)c3ccccc3)cc2)cc(OC)c1OC	·	–	–	–	–	·
O=c1c2cc(N3CCOCC3)ccc2[nH]c(=S)n1Cc1ccco1	?	7.9µM	?	–	50µM	7.1µM
O=C(Nc1nnc(S(=O)(=O)N2CCCCCC2)s1)c1ccccc1Cl	–	–	?	–	?	10µM!
O=C(O)c1cc(N/N=C/c2ccc(-c3ccc(F)cc3)o2)ccc1Cl	·	–	?	–	–	50.1µM
O=C(NCCc1ccc(Cl)cc1)c1ccc(CS(=O)Cc2cccc(Cl)c2)o1 (stereo not drawn)	·	·	?	–	–	–
Cc1ccc(S(=O)(=O)N2CCCC2C(=O)OCc2ccco2)cc1 (stereo not drawn)	·	?	50µM	–	56µM	?
CCOC(=O)c1ccc(OC(=O)c2cn(-c3cccc(OC)c3)c(=O)c3ccccc23)cc1	·	·	–	–	–	–
CCN1C(=O)N[C@H](c2ccc(Br)cc2)C(C(C)=O)=C1C	–	89.1µM!	–	–	–	44.7µM
C#CCOc1ccc(/C=C2/C(=O)NN(c3ccc(F)cc3)C2=O)cc1OC	·	–	–	–	–	35.5µM
Cc1cc2c(cc1S(=O)(=O)C(C)CC(=O)NC1CCC(C)CC1)OCC(=O)N2 (stereo not drawn)	·	·	–	–	–	–
O=C(CN1CCN(c2ccccc2O)CC1)NC(c1ccccc1)c1ccccc1	–	–	–	–	?	–
CCOc1cc(C(=O)NC(=S)Nc2ccc(Cl)c(C(=O)O)c2)cc(OCC)c1OCC	–	?	–	–	?	40µM
CC1CC2C3CC(F)C4=CC(=O)C=C[C@@]4(C)[C@@]3(F)C(O)C[C@]2(C)[C@]1(O)C(=O)COC(=O)C(C)(C)C (stereo partly drawn)	·	–	·	·	·	–[2.33 µM]
COC(=O)C1(CC(C)C)C=C2C(=C(C)C(=O)C2C)CN1 (stereo not drawn)	·	–	·	·	·	·
CC(C)(C)OC(=O)NCCCC1=CC2=CC(=O)C(C)(OC(=O)c3cnc4ccccc4n3)C(=O)C2=CO1 (stereo not drawn)	·	–	·	·	·	·
CCOC(=O)c1c(-c2ccc(C)cc2)csc1NC(=O)CCN1CCOCC1	–	?	32µM	?	6.3µM	10µM
CCn1c(=S)sc2c(=O)n(-c3ccccc3)c(=S)[nH]c21	·	–	–	–	–	10µM
Cc1ccc(/C=C2\CCC3=C2OC(N)=C(C#N)C3c2ccc(C)cc2)cc1 (stereo not drawn)	–	–	–	–	–	?
CCN(CC)S(=O)(=O)c1ccc2c(c1)N(CC(=O)N1CCN(c3ccc(OC)cc3)CC1)C(=O)CO2	·	·	–	–	–	–
COc1ccc(NC(=S)NNC(=O)c2cccs2)cc1	–	–	–	–	–	40µM
CCOc1ccc(C(=O)OCc2cc(=O)n3cc(C)sc3n2)cc1	·	·	–	–	–	–
O=C(NN=Cc1c(O)ccc2ccccc12)c1ccc2c(c1)OCO2	–	·	·	–	–	·
CN1CCC(OC(=O)COc2ccc(Br)cc2)CC1	–	–	–	–	–	44.7µM
Cc1ccc(/C=N/Nc2ccc(C(=O)O)cc2)o1	·	–	–	–	–	–
CC1CCN(C(=O)C2CCN(CCCc3ccccc3)CC2)CC1	–	–	?	·	·	14µM
Nc1ncnc2c1nc(Cl)n2[C@@H]1O[C@H](CO)[C@@H](O)[C@@H]1O	·	·	·	–	–	·

Assay outcomes: PubChem, National Center for Advancing Translational Sciences (NCATS)
